Assay outcomes deposited in PubChem by National Center for Advancing Translational Sciences (NCATS).
The list is not random: actives were taken first. Their share in the collection is about 19%.
ELG1 repair inh: inhibitors of ELG1-dependent DNA repair in HEK293T cells | HEK293T ELG1-luciferase reporter, luminescence, 16 h; DNA damage induced by 5-fluorouridine | Potency, µM (top dose mostly 46.1 µM), without a hit: at the top dose activity change, negative = inhibition, hits mostly inhibitors | actives 2.3% (n = 330,000) | AID 504467; further: potency means the concentration at half of the fitted maximal effect; nearly all actives have a fitted effect of over 55% in size
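Reporter activity after DNA damage by 5-fluorouridine is monitored. Compound-treated cells incubate 16 hr at 37 °C, then ONE-Glo is added for 30 min before luminescence reading.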
IL-1B inflam inh: inflammasome signaling inhibition, IL-1 beta readout. activity change, % at 57.5 µM. THP-1 LPS/ATP IL-1B secretion, AlphaLISA, 16 h; active compounds read low. actives 4.7% (n = 360,000); in the data active means activity change below about -50%; inconclusive means mostly about -30% to -49%
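Secreted IL-1B measured by AlphaLISA bead assay after 16 h compound exposure of THP-1 cells; compounds (final up to 57.5 uM) added 1 h before LPS (250 ng/mL) and ATP (1.25 mM) stimulation; lower signal means less secretion.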
Giardia kill: kills Giardia lamblia | Giardia lamblia trophozoite viability | actives 0.15% (n = 340,000) | AID 540267 | activity change, % at 7.66 µM, hits read low; in the data active means activity change below about -80%; inconclusive means between about -30% and that limit;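 further: parasites exposed to compound for two days anaerobically before the ATP read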
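Compounds were tested on trophozoites seeded at 100 cells/well and held 48 hrs at 37 deg C anaerobically. An ATP-based luminescent kit measured the remaining live cells.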
TDP1 block: TDP1 (human) enzyme inhibition; Potency, µM (top dose mostly 130 µM), without a hit: at the highest dose activity change, negative = inhibition, most hits filed as inhibitors; recombinant TDP1, AlphaScreen DNA substrate cleavage; actives 0.28% (n = 350,000); AID 485290; Q9NUW8; further: potency means the concentration at half of the fitted maximal effect; nearly all actives have a fitted effect of over 40% in size
Target sequence (Q9NUW8 whole entry, looked up): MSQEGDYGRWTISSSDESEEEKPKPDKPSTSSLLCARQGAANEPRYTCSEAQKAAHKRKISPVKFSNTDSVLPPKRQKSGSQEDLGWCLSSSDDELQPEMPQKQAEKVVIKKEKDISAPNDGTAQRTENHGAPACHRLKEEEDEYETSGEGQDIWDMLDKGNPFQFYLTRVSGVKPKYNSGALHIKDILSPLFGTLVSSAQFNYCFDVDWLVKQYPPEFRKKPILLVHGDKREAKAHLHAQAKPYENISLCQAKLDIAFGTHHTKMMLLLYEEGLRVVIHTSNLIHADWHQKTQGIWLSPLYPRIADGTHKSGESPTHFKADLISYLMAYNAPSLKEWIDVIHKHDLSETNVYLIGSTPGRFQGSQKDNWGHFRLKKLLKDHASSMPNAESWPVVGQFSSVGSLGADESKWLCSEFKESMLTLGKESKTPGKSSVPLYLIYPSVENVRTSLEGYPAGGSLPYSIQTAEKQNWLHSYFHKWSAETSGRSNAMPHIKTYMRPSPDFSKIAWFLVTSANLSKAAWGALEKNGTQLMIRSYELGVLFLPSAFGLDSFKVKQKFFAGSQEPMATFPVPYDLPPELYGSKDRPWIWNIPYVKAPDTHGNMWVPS
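AlphaScreen read-out: signal falls as enzyme removes the 3' tyrosine-FITC from a 5'-biotinylated DNA oligo (15 nM, 5 min, RT). Enzyme was E. coli-made recombinant Tdp1 at 1 nM, exposed to compound for 15 min beforehand; beads 10 ug/ml, 10 min.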
DT40 TDP1 no CPT: qHTS for Inhibitors of human tyrosyl-DNA phosphodiesterase 1 (TDP1): qHTS in cells in absence of CPT; actives 15% (n = 420,000); DT40 Tdp1-/- hTDP1 cells, no CPT, ATP luminescence, 48 h; AID 686978, 2013; Potency, µM (series often up to 46.2 µM), inactives show at the highest dose activity change, negative = growth inhibition, actives largely listed as inhibitors; further: potency means the concentration at half of the fitted maximal effect; nearly all actives have a fitted effect of over 55% in size
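Stably hTDP1-transfected Tdp1-null chicken DT40 cells were treated with library compounds minus camptothecin and grown for at least 48 hr at 37 °C, after which cellular ATP was quantified by luminescence.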
DT40 TDP1 CPT: growth inhibition of DT40 Tdp1-/-;hTDP1 cells with camptothecin (screen for TDP1 inhibitors). chicken DT40 Tdp1-/-;hTDP1 cells + 20 nM CPT, ATP luminescence, 48 h. Potency, µM (doses to about 46.2 µM), for inactives: top-dose activity change, negative = growth inhibition, usual class: inhibitors. actives 12% (n = 420,000). AID 686979; further: potency means the concentration at half of the fitted maximal effect; nearly all actives have a fitted effect of over 55% in size
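Chicken DT40 Tdp1-/- cells complemented with human TDP1, 400 cells/well, exposed to compounds plus 20 nM camptothecin for at least 48 h at 37 C; viability read as ATP content by CellTiter-Glo luminescence.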
The depositor's hits bear a star; ? = inconclusive; / = no result given; [ ] = another dose, or the depositor's remark. Unless noted, the call rests on the fitted dose curve; in most records, active means well fitted curve in the direction sought with a large enough effect; inconclusive means small, poorly fitted or top-dose-only effect, or another doubt; inactive means no such curve, though single readings can be large; an effect the other way counts as inactive or inconclusive. On the % scale 0 is the no-effect control and ±100 the full control effect.

SMILES	ELG1 repair inh	IL-1B inflam inh	Giardia kill	TDP1 block	DT40 TDP1 no CPT	DT40 TDP1 CPT
CCOc1ccc(NC(=O)CCC(=O)NNC(=O)COc2ccc(C)cc2Br)cc1	?	0	-6	-5%	25%	-1%
O=C(COc1ccccc1)NNc1c2ccccc2nc2ccccc12	21µM*	-23	18	0%	13µM*	?
COC(=O)[C@H](C)[C@H](CC(C)C)NC(=O)[C@H](C)[C@H](CC(C)C)NC(=O)c1ccccn1	/	/	-14	7%	/	/
COc1ccc2ccccc2c1/C=N/N1C(=O)CSC1=S	11%	5	-10	3%	-21%	6%
O=C1CCC(C(=O)N2CCCC2)CN1Cc1cccc(C(F)(F)F)c1 (stereo not given)	-23%	11	-1	3%[56.1 µM]	-27%	14%
COc1ccccc1N1CCN(c2ccc3c(c2)S(=O)(=O)c2cccc(C(=O)NCc4ccc(F)cc4)c2C3=O)CC1	/	-6	/	/	2.6µM*	?
O=C(N/N=C/c1ccc(-c2ccccc2[N+](=O)[O-])o1)[C@H]1C[C@@H]1c1ccccc1	?	4	-9	3%	?	16µM*
COc1ccc(/C=C2\CCCC3C2=NN(C(=O)CSc2n[nH]c(N)n2)C3c2ccc(OC)cc2)cc1 (stereo not given)	0%	-19	7	7%	?	23µM*
Cc1cc(C)cc(N=c2c([N+](=O)[O-])nn(-c3ccc(Cl)cc3)n2O)c1	?	6	?	8%	15µM*	9.2µM*
CCOC(=O)CNC(=S)n1ncnc1N	-1%	-13	-11	-4%	?	16µM*
CSc1ccc(CNC(=O)CCc2c(C)nn(-c3ccc(N4CCCC4)nn3)c2C)cc1	/	/	/	5%	?	?
COc1cccc(OCC(O)CN2CCN(C(c3ccccc3)c3ccccc3)CC2)c1 (stereo not given)	/	-7	-11	/	13µM*	?
COc1cc(/C=N/NC(=O)c2cc(-c3cccc(OC(C)C)c3)nc3ccccc23)ccc1O	/	14	-12	/	2.1µM*	?
COC(=O)C1=C(C(=O)OC)[C@@H]2N(C)c3ccc(OC)cc3[C@@]23C[C@@H](C(=O)OC)N=C3N1	7%	1	-11	8%[12.3 µM]	11%	-13%
CCCc1nc2ccccc2n2c(-c3cccc(C)c3)c3c(=O)n(C)c(=O)n(C)c3c12	/	/	/	-1%	8.2µM*	?
O=C(COC(=O)c1cncc(Br)c1)NCc1ccco1	?	4	1	7.1µM*	2%	0%
O=C1NC[C@@H](CCCCN2CCN(CCc3ccccc3)C(=O)C2=O)N(CCC2CCCCC2)C1=O	/	4	/	/	-8%	-4%
CCCCn1c(=O)c(CCC(=O)OCC(=O)NC(=O)NCCOC)nc2ccccc21	-9%	-2	2	4%	-11%	-19%
COCCn1c(C)cc(C(=O)CN2C(=O)NC3(CCCCCC3)C2=O)c1C	?	-12	-14	3%	3%	1%
Clc1ccc(N=c2ssnc2Cl)nc1	1%	-14	21	3%	2.6µM*	3.3µM*
CCOc1ccc(Cn2c(CNS(=O)(=O)c3ccc(CC)cc3)nc3cccnc32)cc1	/	/	/	7%	?	?
CC1CCCC/C1=N\NC(=S)Nc1cccnc1 (stereo not given)	-1%	10	14	5%	0%	-7%
Cc1cc(NCc2ccc(Cl)cc2)n2cnnc2n1	/	/	/	2%	8.2µM*	21µM*
Cc1ccc(-n2nc(C)c(C(=O)NCCCN3CCN(c4cccc(Cl)c4)CC3)c2-n2cccc2)cc1	/	/	/	6%	5.8µM*	8.2µM*
CCn1ncc(CN2CCCC(C(=O)Nc3cccc(-c4cc5ccccc5[nH]4)c3)C2)c1C (stereo not given)	-8%	-94*	3	9%	?	21µM*
SMILES	ELG1 repair inh	IL-1B inflam inh	Giardia kill	TDP1 block	DT40 TDP1 no CPT	DT40 TDP1 CPT
O=C(COc1ccc(Cl)cc1)NNC(=O)C(=O)NC1CCCCC1	?	-2	-11	1%	-3%	-1%
COc1cccc(C(C)(O)c2nc(-c3ccc4ccccc4c3)cs2)c1 (stereo not given)	/	28	/	/	?	?
CCCCCNC(=O)C(c1ccc(C(F)(F)F)cc1)n1c(=O)c(-c2ccco2)nc2ccccc21 (stereo not given)	/	59	/	/	18µM*	?
O=C(NCc1ccccc1)C(=O)NCC(c1cccs1)S(=O)(=O)c1ccccc1 (stereo not given)	/	/	/	7%	-18%	-23%
Cc1nc(Cc2nnc(SC(C)C(=O)Nc3cccc(C#N)c3)o2)cs1 (stereo not given)	?	8	-5	/	7%	14%
c1ccc(Nc2nc(Nc3ccccc3)nc(-n3cccn3)n2)cc1	/	/	-8	1%	5µM*	7.1µM*
O=C(Nc1ccc(F)cc1)C(c1cc2ccccc2o1)N1CCN(c2cccc(C(F)(F)F)n2)CC1 (stereo not given)	/	35	/	/	?	?
c1ccc(C[C@H]2CN=C(Nc3ccccc3)N2CCCC2CCCC2)cc1	?	-4	-17	/	16µM*	?
CC(C)CCc1noc(CN(CC2CCC2)CC2CCCO2)n1 (stereo not given)	0%	0	3	1%	-17%	?
COc1cc(C2CC(=O)N(c3ccc(C)cc3)C(=O)C2)cc(OC)c1OC	11%	36	23	-3%	1.8µM*	1.8µM*
CCC1(C)Cc2c(sc3nnn(CC(=O)Nc4ccccc4)c(=O)c23)CO1 (stereo not given)	?	4	-2	6%	-15%	-16%
CC(C)NC(=O)c1ccc2c(c1)N(Cc1cccc(Cl)c1)C(=O)c1ccccc1S2=O (stereo not given)	/	/	/	4%	?	21µM*
O=C(CN1CCCC1c1cccs1)N1CCN(S(=O)(=O)c2cccc(F)c2)CC1 (stereo not given)	7%	0	-25	1%	-15%	-28%
COC(=O)[C@]1(C)CCC[C@@]2(C)C3CC[C@@]4(C)C[C@]3(CCC21)CC4=NO (stereo not given in full)	?	18	-11	0%	21µM*	?
COc1ccc(C(CNC(=O)Cc2ccc(-c3ccccc3)cc2)N(C)C)cc1 (stereo not given)	0%	-28	6	4%	18µM*	21µM*
Cc1cccc(OCCC(=O)Nc2ccc(F)c(Cl)c2)c1	1%	-84*	-10	-5%	-7%	0%
NC(=O)/N=N/C(N)=O	/	/	/	15%	/	/
CNC(=O)c1ccsc1NC(=O)c1sc2ccccc2c1Cl	?	-1	-8	-5%	?	13µM*
